Bioassay records: PubChem BioAssay, Sanford-Burnham Center for Chemical Genomics
Rows were chosen to be rich in hits. Some 31% of all compounds tested hit in one or more screens of this group.
CYP2C19 inhib: blockers of cytochrome P450 2C19 activity – biochemical, luminescence, ADME assay, primary screen. 96,000 tested, 21% active. inhibition, % at 5 µM. AID 778, 2007. CYP2C19 Supersomes, luciferin-H EGE luminescence, 30 min;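 active means CYP2C19 inhibition above a set limit at 5 µM in the primary screen, cut at about 50% in these data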;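 further: plate controls were negative control wells for no effect and 2.5 mM tranylcypromine positive control for full effect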
CYP2C9 activ: human CYP2C9 activators, primary screen, biochemical, luminescence. recombinant CYP2C9, luciferin-H conversion; hits give high values; factor 1 = untreated enzyme, 0 = blocked. activation factor at 5 µM. 96,000 tested, 1.4% active;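 active means activation factor of 2 or more for CYP2C9 at a 5 µM dose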;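 further: 0 = sulfaphenazole-blocked wells and 1 = vehicle-only wells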
Target sequence (P11712 whole entry, looked up): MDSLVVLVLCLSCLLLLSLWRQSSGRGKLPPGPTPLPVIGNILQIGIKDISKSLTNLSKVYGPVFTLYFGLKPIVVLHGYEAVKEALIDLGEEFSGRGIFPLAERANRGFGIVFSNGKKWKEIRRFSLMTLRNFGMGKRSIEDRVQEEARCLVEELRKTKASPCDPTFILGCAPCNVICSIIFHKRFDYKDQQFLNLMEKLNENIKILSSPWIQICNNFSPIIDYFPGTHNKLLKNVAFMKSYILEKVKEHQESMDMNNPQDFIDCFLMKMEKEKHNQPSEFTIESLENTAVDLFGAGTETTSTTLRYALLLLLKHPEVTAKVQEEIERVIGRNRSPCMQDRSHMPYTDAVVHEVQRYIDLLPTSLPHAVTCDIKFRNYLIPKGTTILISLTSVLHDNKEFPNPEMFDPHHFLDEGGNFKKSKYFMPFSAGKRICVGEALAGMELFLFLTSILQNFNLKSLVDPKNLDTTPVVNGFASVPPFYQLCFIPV
PLAP activator: PLAP enzyme activators, biochemical, luminescence, HTS | Alkaline phosphatase, placental type (Homo sapiens), P05187 | purified PLAP enzyme, luminescent substrate read-out; hits give high values | activation fold at 20 µM | 96,000 tested, 1.2% active; in the data active means activation fold above about 2
CYP2C19 act: human CYP2C19 activators, primary screen, biochemical, luminescence; Cytochrome P450 2C19 (Homo sapiens), P33261; recombinant CYP2C19, luciferin-H EGE luminescence; hits give high values; 0 = fully inhibited enzyme, 1 = untreated enzyme; activation factor at 5 µM; 96,000 tested, under 10 active; AID 1025, 2008;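 active means activation factor of at least 2 at 5 µM in the primary screen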;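 further: 0 = wells with 2.5 mM tranylcypromine and 1 = vehicle-only wells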
CYP2C9 inh: blockers of cytochrome P450 2C9 activity – biochemical, luminescence, ADME assay, primary screen | P11712 | CYP2C9 Supersomes, luciferin-H conversion | inhibition, % at 5 µM | 96,000 tested, 20% active | AID 777, 2007;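 active means blocking of liver enzyme CYP2C9 beyond about 50% at 5 µM, limit read from the data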
The depositor's hits bear a star.

SMILES	CYP2C19 inhib	CYP2C9 activ	PLAP activator	CYP2C19 act	CYP2C9 inh
COC(=O)Nc1ccc(S(=O)(=O)N2CCCc3ccccc32)cc1	-6	0.5	0.9	1.1	46
COc1ccccc1N1CCN(C(=O)CN(c2ccccc2OC)S(=O)(=O)c2ccccc2)CC1	75*	0.1	1.5	0.3	90*
C=CCn1c(SCC(N)=O)nnc1-c1cc(Br)ccc1O	87*	0.8	1	0.1	24
O=C(Nc1ccccc1F)NC1CCN(Cc2nnnn2Cc2ccc(F)cc2)CC1	0	0.9	1.1	1	14
CCOc1ccc(OCC(=O)N2CCOCC2)cc1	30	1.1	0.9	0.7	-11
C=CCNc1nc(Nc2ccc(-c3nc4ccccc4o3)cc2)nc(N2CCOCC2)n1	49	0.6	1.9	0.5	42
CCOc1ccc(C(=O)N2CCN(c3cccc(C)c3C)CC2)cc1	19	0.7	1.1	0.8	27
Cc1cc(C)c(-c2cc(C(=O)Nc3c(C)n(C)n(-c4ccccc4)c3=O)[nH]n2)c(O)c1	18	1	2.2*	0.8	-2
Cn1c(C(=O)N2CCCC(C(=O)NCc3cccs3)C2)cc2sccc21 (centres undefined)	25	1.7	1	0.8	-73
COc1ccccc1N(CC(=O)N/N=C/c1ccc(OCC(=O)NCc2ccco2)cc1)S(=O)(=O)c1ccc(C)cc1	89*	0	2*	0.1	96*
Cc1cc(NC(=O)Cn2c(C)nc3ccccc3c2=O)ccc1Br	38	0.4	0.9	0.6	60*
CCCCSc1nc(N)c(NC(=O)c2ccco2)c(=O)[nH]1	-21	1.1	1	1.2	-10
CC1=CC(=O)N(c2cccc(C(F)(F)F)c2)C1c1ccc(Cl)cc1 (centres undefined)	70*	0.6	1	0.3	40
CCOc1ccc2c(c1)-c1c(ssc1=S)C(C)(C)N2	72*	0.3	0.8	0.3	72*
COC(=O)c1ccccc1NC(=O)c1cccc(NC(=O)CSCc2ccccc2)c1C	-16	1.4	0.9	1.2	-35
CCOC(=O)CNC(=O)Cn1cnc2ccc(S(=O)(=O)N3CCC(C)CC3)cc2c1=O	-9	0.8	1	1.1	23
CCOC(=O)/C=C/S(=O)(=O)c1ccc(NC(C)=O)cc1	9	0.7	0.8	0.9	26
CCCCN(CCCC)CP(=O)(c1ccccc1)c1ccccc1	23	0.8	1.3	0.8	20
COc1ccccc1N(CC(=O)Nc1ccc2c(c1)OCCO2)S(C)(=O)=O	-2	0.7	1.4	1	31
CC(Sc1nc(N(C)C)nc(N2CCOCC2)n1)C(=O)Nc1ccccc1 (centres undefined)	93*	0.1	0.9	0.1	92*
COc1ccccc1NC(=O)C1CC(=O)OC1c1ccccc1 (centres undefined)	78*	0.9	1	0.2	12
COc1ccccc1NS(=O)(=O)CC12CCC(CC1=O)C2(C)C (centres undefined)	77*	1.9	1	0.2	-87
Cc1nnc2ccc(N3CCN(c4cccc(C(F)(F)F)c4)CC3)nn12	29	0.8	1.4	0.7	16
Cn1c(Cn2cnc3ccccc32)nnc1SCc1ccccc1	33	0.8	1.1	0.7	23
CCOC(=O)NC(=O)COC(=O)Cc1cc(OC)c(OC)c(OC)c1	8	1	1.1	0.9	2
SMILES	CYP2C19 inhib	CYP2C9 activ	PLAP activator	CYP2C19 act	CYP2C9 inh
CCCn1c(-c2ccccc2)nc2c(=O)n(C)c(=O)[nH]c21	4	1	1	1	-4
CCOc1cccc(N2C(=O)CC(n3cnc4ccccc43)C2=O)c1 (centres undefined)	4	1.1	0.8	1	-6
CC(C)n1c(=S)[nH]c2ccccc2c1=O	13	1.2	1.3	0.9	-23
Cc1ccc(-c2noc(CCC(=O)NCC3CCN(Cc4cccc(C)c4)CC3)n2)cc1	27	0.6	1.6	0.7	40
Clc1ccc(Cn2ncc3c(NCc4ccccc4)ncnc32)cc1	-9	0.6	0.9	1.1	40
COc1cccc2c1OC1(C)CC2NC(=O)N1c1cccc(C(=O)Nc2ccc3c(c2)OCCO3)c1 (centres undefined)	29	0.3	1.7	0.7	72*
COc1ccc(CNc2oc(COc3ccccc3)nc2C#N)cc1	53*	0.3	0.9	0.5	66*
Cc1cc(NC(=O)CSc2nc3sc4c(c3c(=O)n2C)CCCC4)no1	2	0.8	1	1	16
COc1ccc(NC(=O)C2CCCN2S(=O)(=O)c2ccc(C)cc2)cc1 (centres undefined)	74*	0.3	1.1	0.3	75*
Cn1c(SCC(=O)Nc2sc3c(c2C#N)CCC3)nnc1C1COc2ccccc2O1 (centres undefined)	22	0.3	1.1	0.8	67*
Cc1c(C(=O)Nn2cnnc2)oc2ccccc12	74*	0.8	1	0.3	16
CCCn1c(N)c(N2CCCCC2)c(=O)n(CC(=O)Nc2ccc(OC(F)(F)F)cc2)c1=O	-16	1	1	1.2	3
CCn1c(C)nc2cc(C(=O)OC(C(F)(F)C(F)F)C(F)(F)C(F)F)ccc21	48	0.5	1.4	0.5	54*
Cc1ccc(C)c(-c2nn(-c3cc(N4CCN(CCO)CC4)ccc3[N+](=O)[O-])c(=O)c3ccccc23)c1	17	0.5	1.2	0.8	45
O=c1[nH]c2ccccc2n1CCCSCCCn1c(=O)[nH]c2ccccc21	16	0.1	1.8	0.8	88*
CCOc1cc(CNc2ccc(O)cc2)ccc1OCc1ccc(Cl)cc1Cl	16	0.7	1.2	0.8	33
Cc1nc2ccc3nc(NC(=O)C4COc5ccccc5O4)sc3c2s1 (centres undefined)	-5	0.3	1.4	1	68*
O=C(COC(=O)c1ccccc1Oc1ccccc1)NCc1ccco1	32	0.4	1.2	0.7	56*
O=[N+]([O-])c1cnccc1Nc1ccccc1	98*	0.1	0.9	0	92*
O=C(O)c1ccc2c(c1)C(c1ccccc1)OC2=O (centres undefined)	-6	0.8	0.9	1.1	18
CC(c1ccccc1)N1CCn2c(nc3cc(NC(=O)c4cccs4)ccc32)C1 (centres undefined)	36	0.2	1.9	0.6	84*
O=C(Nc1nc(-c2ccc3c(c2)OCO3)cs1)C1COc2ccccc2O1 (centres undefined)	39	0.2	1	0.6	80*
Cc1ccc(-c2cn3cccnc3n2)cc1NC(=O)c1c(-c2ccccc2Cl)noc1C	54*	0.5	1.1	0.5	45
O=C(CCl)Nc1ccccc1Sc1ccccc1	64*	0.9	0.9	0.4	13
